Screens deposited in PubChem BioAssay by NMMLSC.
Compounds with a hit are over-represented: about 0.4% of the library has one in this group of screens.
Cdc42 wt – modulators of GTP binding to wildtype Cdc42, primary screen, biochemical, multiplex bead flow cytometry, Bodipy-GTP; 190,000 tested, 0.2% active; GST-Cdc42 beads; actives lie on both sides; AID 761, 2007; percent activity (GTP binding), % at 10 µM;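 active = percent activity GTP binding at least 20 points away from the 100% baseline, either down as inhibitor or up as activator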;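 note: median bead fluorescence of bound Bodipy-FL-GTP at 100 nM; 0% = excess unlabeled GTP control and 100% = no compound control; below 100% means less GTP binding so inhibitor and above means activator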
Target sequence (P60953 whole entry, looked up): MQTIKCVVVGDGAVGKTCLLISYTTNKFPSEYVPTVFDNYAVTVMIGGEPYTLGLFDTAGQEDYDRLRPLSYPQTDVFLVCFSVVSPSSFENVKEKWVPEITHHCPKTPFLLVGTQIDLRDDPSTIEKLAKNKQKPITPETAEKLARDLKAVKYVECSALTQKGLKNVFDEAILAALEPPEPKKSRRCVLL
HRas wt GTP – modulators of GTP binding to HRas wildtype, primary screen, biochemical, bead-based flow cytometry, multiplex | GTPase HRas (Homo sapiens), P01112 | GST-Ras wt beads, Bodipy-FL-GTP binding; actives lie on both sides | GTP binding activity, % at 10 µM | 190,000 tested, 0.14% active;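 active = GTP binding activity at least 20% away from the 100% baseline, either lowered as inhibitor or raised as activator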;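 note: 0% = unlabeled GTP competition control and 100% = no-compound control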
Target sequence (P01112 whole entry, looked up): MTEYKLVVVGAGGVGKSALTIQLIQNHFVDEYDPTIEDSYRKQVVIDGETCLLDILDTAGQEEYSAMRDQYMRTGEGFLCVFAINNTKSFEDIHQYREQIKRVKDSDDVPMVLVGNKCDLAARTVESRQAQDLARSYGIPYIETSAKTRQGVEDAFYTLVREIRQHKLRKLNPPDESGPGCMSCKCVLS
Rac1 wt modul – wildtype Rac1 GTP binding modulators, primary screen, biochemical, GST-Rac1 beads, flow cytometry, multiplex; 190,000 tested, 0.27% active; fluorescent GTP binding; actives lie on both sides; 0 = cold GTP competed, 100 = untreated; AID 757, 2007; GTP binding activity (% of control), % at 10 µM; Ras-related C3 botulinum toxin substrate 1 (Homo sapiens), P63000;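 active = GTP binding activity at least 20 points away from the 100% control level, either lower or higher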
Rab7 wt modul – modulators of GTP binding to Rab7, primary screen, biochemical, wildtype, multiplex bead flow cytometry. GST-Rab7 beads, fluorescent GTP binding; actives lie on both sides; untreated = 100%, excess cold GTP = 0%. GTP binding activity (percent of control), % at 10 µM. 190,000 tested, 0.055% active. AID 758, 2007;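 active = fluorescent GTP binding to Rab7 beads changed by at least 20 points from the 100% baseline, either direction, mostly lower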;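 note: median green fluorescence of bound Bodipy-FL-GTP per Rab7 bead population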
Rac1 mut GTP – GTP binding modulators of activated mutant Rac1, primary screen, biochemical, bead-based flow cytometry, multiplex, fluorescent GTP. Ras-related C3 botulinum toxin substrate 1 (Homo sapiens), P63000. GST-Rac1 activated beads; actives lie on both sides; 100% means binding = to untreated wells. percent activity (GTP binding), % at 10 µM. 190,000 tested, 0.11% active;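 active = GTP binding at least 20 percentage points away from the 100% baseline, in either direction, so actives lie on both sides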
Rab2A wt mod – modulators of GTP binding to Rab2A wildtype, primary screen, biochemical, dog, bead-based flow cytometry, multiplex | 190,000 tested, 0.19% active | GST-Rab2 wt beads, Bodipy-GTP binding | Ras-related protein Rab-2A (Canis lupus familiaris), P61105 | GTP binding activity, % at 10 µM;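 active = GTP binding activity at least 20 points away from 100%, either lowered or raised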;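 note: 0% = beads with excess unlabeled GTP and 100% = no-compound control corrected for plate trend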
* marks the source's active call; other numbers are inactive results; [ ] = another dose, or the depositor's remark.

SMILES	Cdc42 wt	HRas wt GTP	Rac1 wt modul	Rab7 wt modul	Rac1 mut GTP	Rab2A wt mod
O=C(Nc1ccccc1F)Nc1ccccc1OC(F)F	99	99	100	108	99	100
O=C(NCCc1ccc(Cl)cc1)C1CCC(CNc2nc(=S)[nH]c3ccccc23)CC1 (centres undefined)	81	89	85	99	92	88
Cc1ccc(-n2c(=O)[nH]c3c(oc4ccccc43)c2=O)cc1	114	112	135*[activator]	106	107	117
Cc1ccc(S(=O)(=O)c2cc3c(=O)n4ccccc4nc3n(Cc3ccco3)c2=N)cc1C	108	107	109	103	103	103
COc1ccc(CCNC(=O)C(=O)Nc2nccs2)cc1OC	99	99	98	97	97	99
Oc1ccc(C2=Nn3c(nnc3-c3ccco3)SC2)cc1O	49*	47*	51*	70*	65*	47*
N#Cc1c2nc3ccccc3nc2n2cc(NC(=O)c3ccc(F)cc3)ccc12	91	81	79*	89	88	77*
Cc1nnc2ccc(-c3cccc(NC(=O)c4ccco4)c3)nn12	64*	65*	56*	77*	75*	63*
CC(=O)Nc1ccc(Nc2nc(C)c([N+](=O)[O-])c(Nc3ccccc3)n2)cc1	99	99	105	99	101	99
O=C(CCc1nc2ccccc2[nH]c1=O)OCC(=O)N1CCc2ccccc21	114	106	130*[activator]	103	106	107
CN(CCC1CCCCO1)C(=O)CCc1nnc(C2CCCCC2)o1 (centres undefined)	98	94	100	94	95	96
Cc1nnc2ccc(-c3ccc(NC(=O)c4ccco4)cc3)nn12	86	85	75*	87	88	84
N#Cc1c(=O)c2nc(NCc3ccccc3)ncc2n2ccccc12	84	83	79*	85	90	80
CCCC(=O)c1c[nH]c(C(=O)NCc2ccco2)c1	102	101	98	96	99	104
O=C(CN1C(=O)COc2ccc(S(=O)(=O)N3CCCC3)cc21)NC1CCCCCCC1	101	98	102	98	99	97
COCCn1c(N)c(C(=O)Nc2sc3c(c2C(=O)OC)CCCC3)c2nc3ccccc3nc21	63*	63*	77*	84	80	69*
Cc1ccc(C(=O)N(Cc2ccccc2)C(C)(C)C)cc1C	97	98	101	99	96	100
CSc1nc2ccc(NS(=O)(=O)c3c(Cl)cccc3Cl)cc2s1	81	83	79*	84	79*	78*
CC(C)Cc1nc2oc3c(Cl)ncnc3c2c2c1CCC2	100	101	101	97	99	99
COc1ccc(C(=O)Nc2nc3ccccc3[nH]2)cc1S(=O)(=O)N1CCOCC1	78*	80	82	82	90	77*
Cc1cc([N+](=O)[O-])ccc1N=Nc1c(N)[nH]n(-c2ccccc2)c1=O	88	91	78*	99	87	90
O=C(Cn1c(=O)n(-c2ccccc2)c(=O)c2sccc21)NCc1ccccc1	97	98	99	101	96	97
Cc1sc2ncnc(N/N=C/c3ccc(O)cc3)c2c1C	93	80	82	88	93	77*
CCCCC(=O)Nc1sc2c(c1C#N)CC(C)(C)OC2	103	101	107	104	100	98
CCOc1ccc(C2C(C(=O)O)CCC(=O)N2C2CCCCC2)cc1 (centres undefined)	72*	72*	71*	74*	73*	73*
SMILES	Cdc42 wt	HRas wt GTP	Rac1 wt modul	Rab7 wt modul	Rac1 mut GTP	Rab2A wt mod
COc1ccc(C(CC(=O)O)NC(=O)c2cc3cc(Br)ccc3oc2=O)cc1OC (centres undefined)	77*	83	80	83	76*	76*
COc1cc(CCNc2ccc3nnc(-c4ccccc4)n3n2)cc(OC)c1OC	73*	71*	73*	89	89	74*
CCOC(=O)Cn1nnnc1C(CC)N(Cc1cccs1)Cc1cc2cc(C)ccc2[nH]c1=O (centres undefined)	100	102	102	103	99	100
O=C1NC(Cc2ccccc2)C(=O)N1CC(=O)N1CCCc2ccccc21 (centres undefined)	96	98	97	102	94	100
COC(=O)c1c(N2C(=O)[C@H]3[C@@H](C2=O)[C@]2(C(=O)Nc4c(C)cc(C)cc42)N2CCC[C@@H]32)sc(C)c1C	111	120*[activator]	115	121*[activator]	107	126*[activator]
CC(=O)N1CCC(=O)Nc2ccc([N+](=O)[O-])cc21	97	96	99	97	96	98
N#C/C(=C/c1ccc(O)c([N+](=O)[O-])c1)C(=O)Nc1ccccc1	79*	86	77*	102	87	84
COc1cc(/C=C2\SC(c3ccccc3)=NC2=O)cc(Cl)c1O	78*	81	81	88	81	77*
CCn1cc(C(=O)O)c(=O)c2cc(F)c(N/N=C/c3ccccc3[N+](=O)[O-])cc21	82	63*	64*	77*	78*	58*
Cc1cc(-c2ccc3ccccc3c2)n2ncnc2n1	92	94	94	104	92	94
COc1ccc(OC)c(/C=N/NC(=O)c2ccc(Cn3cc([N+](=O)[O-])cn3)o2)c1	91	82	81	87	92	78*
COc1cccc(NC(=O)NCCCN2CCN(c3ccc(F)cc3)CC2)c1	100	98	99	76*	100	98
Cc1cc(C)nc(/N=C(\N)Nc2ccc(S(=O)(=O)Nc3nccc(C)n3)cc2)n1	90	90	91	96	88	92
Cc1onc(C(N)=O)c1C(=O)Nc1ncc(C(F)(F)F)cc1Cl	96	96	96	100	94	97
O=C(NNC(=S)NCc1ccc(Cl)cc1)c1ccc(Br)o1	78*	90	90	96	80	77*
Cc1ccc(Sc2c(C)nn(C(=O)C3CC3)c2C)cc1	82	84	78*	90	79*	81
CN(CC(=O)Nc1ccccc1Cl)CC(=O)Nc1ccccc1[N+](=O)[O-]	95	94	91	97	93	95
CCOC(=O)c1sc(=S)n(C)c1NC(=O)c1ccccc1C	103	98	100	100	97	99
CCCCn1c(O)c(/C=C/C=C/C=Nc2ccccc2)sc1=S	85	83	84	93	78*	88
